# According to the supplement of paper PMC8728848:
# Many of the other results were omitted from the sample, so the strongest signals are more common in it than they were.
# B1: DrGal3 (Danio rerio) (protein)
# chain: MDLSDALDAPPQQNNQQAGGPVWPGQPANPVWPGQPANPTWPGQPNQPAWPGQPNQQWPGQPGQPTAPGWPGPAPQTGPYGAPGQAPQVLTVPLDFPLQNGAYNKMLITINGEVKPNAKQFTVNLRRGNDIAFHINPRFSEGGKPVIVRNSMIGNNWGREERELPSFPFVPGKPFEMKILITDTEYKVAVNKSHLLEFKHRVFELNQITGLSIYNDVTLSTVNVETLQ
# Legend:
# Assay in all cases: glycan array binding signal (z-score within array); higher = stronger binding
# Details in all cases: glycan notation: IUPAC condensed, linker removed
# [1] = target: Gal(b1-4)GlcNAc(b1-3)Gal(b1-4)GlcNAc(b1-3)Gal(b1-4)GlcNAc(b1-3)Gal(b1-4)GlcNAc(b1-3)Gal(b1-4)GlcNAc(b1-2)Man(a1-3)[Gal(b1-4)GlcNAc(b1-3)Gal(b1-4)GlcNAc(b1-3)Gal(b1-4)GlcNAc(b1-3)Gal(b1-4)GlcNAc(b1-3)Gal(b1-4)GlcNAc(b1-2)Man(a1-6)]Man(b1-4)GlcNAc(b1-4)[Fuc(a1-6)]GlcNAc
# Method in brief: (§1)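 Negative Z-scores can be read as non-binding. The Z-score is calculated within each array and then averaged across arrays of one protein sequence at different concentrations or buffers and across linkers. Arrays, 3228 in all, were curated from the Consortium for Functional Glycomics database and kept only where the protein sequence was available.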
# [2] = target: Gal(b1-4)GlcNAc(b1-3)Gal(b1-4)GlcNAc(b1-3)Gal(b1-4)GlcNAc(b1-3)Gal(b1-4)GlcNAc(b1-3)Gal(b1-4)GlcNAc(b1-2)[Gal(b1-4)GlcNAc(b1-3)Gal(b1-4)GlcNAc(b1-3)Gal(b1-4)GlcNAc(b1-3)Gal(b1-4)GlcNAc(b1-3)Gal(b1-4)GlcNAc(b1-6)]Man(a1-6)[Gal(b1-4)GlcNAc(b1-3)Gal(b1-4)GlcNAc(b1-3)Gal(b1-4)GlcNAc(b1-3)Gal(b1-4)GlcNAc(b1-3)Gal(b1-4)GlcNAc(b1-2)Man(a1-3)]Man(b1-4)GlcNAc(b1-4)[Fuc(a1-6)]GlcNAc
# Method in brief: as §1
# [3] = target: Gal(b1-4)GlcNAc(b1-3)Gal(b1-4)GlcNAc(b1-3)Gal(b1-4)GlcNAc(b1-3)Gal(b1-4)GlcNAc(b1-3)Gal(b1-4)GlcNAc(b1-3)Gal(b1-4)GlcNAc(b1-2)Man(a1-3)[Gal(b1-4)GlcNAc(b1-3)Gal(b1-4)GlcNAc(b1-3)Gal(b1-4)GlcNAc(b1-3)Gal(b1-4)GlcNAc(b1-3)Gal(b1-4)GlcNAc(b1-3)Gal(b1-4)GlcNAc(b1-2)Man(a1-6)]Man(b1-4)GlcNAc(b1-4)GlcNAc
# Method in brief: as §1
# [4] = target: Gal(b1-4)GlcNAc(b1-6)GalNAc
# Method in brief: as §1
# GalNAc6S(b1-4)GlcNAc = target: GalNAc6S(b1-4)GlcNAc
# Method in brief: as §1
# [5] = target: GlcNAc(a1-4)Gal(b1-4)GlcNAc
# Method in brief: as §1
# [6] = target: GlcNAc(b1-2)[GlcNAc(b1-4)]Man(a1-3)[GlcNAc(b1-4)][GlcNAc(b1-2)[GlcNAc(b1-6)]Man(a1-6)]Man(b1-4)GlcNAc(b1-4)GlcNAc
# Method in brief: as §1
# [7] = target: GlcNAc(b1-2)[GlcNAc(b1-6)]Man(a1-6)[GlcNAc(b1-4)][GlcNAc(b1-2)Man(a1-3)]Man(b1-4)GlcNAc(b1-4)GlcNAc
# Method in brief: as §1
# GlcNAc(b1-3)Gal(b1-4)Glc = target: GlcNAc(b1-3)Gal(b1-4)Glc
# Method in brief: as §1
# [8] = target: GlcNAc(b1-3)Gal(b1-4)GlcNAc(b1-3)Gal(b1-4)GlcNAc(b1-3)Gal(b1-4)GlcNAc(b1-2)Man(a1-3)[GlcNAc(b1-3)Gal(b1-4)GlcNAc(b1-3)Gal(b1-4)GlcNAc(b1-3)Gal(b1-4)GlcNAc(b1-2)Man(a1-6)]Man(b1-4)GlcNAc(b1-4)[Fuc(a1-6)]GlcNAc
# Method in brief: as §1
# [9] = target: GlcNAc(b1-3)Gal(b1-4)GlcNAc(b1-3)Gal(b1-4)GlcNAc(b1-3)Gal(b1-4)GlcNAc(b1-3)Gal(b1-4)GlcNAc(b1-2)Man(a1-3)[GlcNAc(b1-3)Gal(b1-4)GlcNAc(b1-3)Gal(b1-4)GlcNAc(b1-3)Gal(b1-4)GlcNAc(b1-3)Gal(b1-4)GlcNAc(b1-2)Man(a1-6)]Man(b1-4)GlcNAc(b1-4)GlcNAc
# Method in brief: as §1
# [10] = target: GlcNAc(b1-3)Gal(b1-4)GlcNAc(b1-3)Gal(b1-4)GlcNAc(b1-3)Gal(b1-4)GlcNAc(b1-3)Gal(b1-4)GlcNAc(b1-2)Man(a1-3)[GlcNAc(b1-3)Gal(b1-4)GlcNAc(b1-3)Gal(b1-4)GlcNAc(b1-3)Gal(b1-4)GlcNAc(b1-3)Gal(b1-4)GlcNAc(b1-2)Man(a1-6)]Man(b1-4)GlcNAc(b1-4)[Fuc(a1-6)]GlcNAc
# Method in brief: as §1
# [11] = target: GlcNAc(b1-3)Gal(b1-4)GlcNAc(b1-3)Gal(b1-4)GlcNAc(b1-3)Gal(b1-4)GlcNAc(b1-3)Gal(b1-4)GlcNAc(b1-2)[GlcNAc(b1-3)Gal(b1-4)GlcNAc(b1-3)Gal(b1-4)GlcNAc(b1-3)Gal(b1-4)GlcNAc(b1-3)Gal(b1-4)GlcNAc(b1-6)]Man(a1-6)[GlcNAc(b1-3)Gal(b1-4)GlcNAc(b1-3)Gal(b1-4)GlcNAc(b1-3)Gal(b1-4)GlcNAc(b1-3)Gal(b1-4)GlcNAc(b1-2)Man(a1-3)]Man(b1-4)GlcNAc(b1-4)[Fuc(a1-6)]GlcNAc
# Method in brief: as §1
# [12] = target: Man(a1-2)Man(a1-3)[Man(a1-6)]Man(a1-6)[Man(a1-2)Man(a1-3)]Man(b1-4)GlcNAc(b1-4)GlcNAc
# Method in brief: as §1
# [13] = target: Neu5Ac(a2-3)Gal(b1-4)GlcNAc6S
# Method in brief: as §1
# [14] = target: Neu5Ac(a2-3)[Neu5Ac(a2-6)]GalNAc
# Method in brief: as §1
# [15] = target: Neu5Ac(a2-6)Gal(b1-4)GlcNAc
# Method in brief: as §1
# [16] = target: Neu5Ac(a2-6)Gal(b1-4)GlcNAc(b1-2)[Neu5Ac(a2-6)Gal(b1-4)GlcNAc(b1-4)]Man(a1-3)[GlcNAc(b1-4)][Neu5Ac(a2-6)Gal(b1-4)GlcNAc(b1-4)Man(a1-6)]Man(b1-4)GlcNAc(b1-4)GlcNAc
# Method in brief: as §1
# [17] = target: Neu5Ac(a2-6)Gal(b1-4)GlcNAc(b1-3)Gal(b1-4)GlcNAc
# Method in brief: as §1
# [18] = target: Neu5Ac(a2-6)Gal(b1-4)GlcNAc(b1-3)Gal(b1-4)GlcNAc(b1-3)Gal(b1-4)GlcNAc
# Method in brief: as §1
# [19] = target: Neu5Ac(a2-6)Gal(b1-4)GlcNAc(b1-3)Gal(b1-4)GlcNAc(b1-3)[Neu5Ac(a2-6)Gal(b1-4)GlcNAc(b1-3)Gal(b1-4)GlcNAc(b1-6)]GalNAc
# Method in brief: as §1
# [20] = target: Neu5Ac(a2-8)Neu5Ac(a2-3)Gal(b1-4)Glc
# Method in brief: as §1
# [21] = target: Neu5Ac(a2-8)Neu5Ac(a2-8)Neu5Ac(a2-3)Gal(b1-4)Glc
# Method in brief: as §1
# [22] = target: Neu5Gc(a2-3)Gal(b1-4)[Fuc(a1-3)]GlcNAc
# Method in brief: as §1
# Neu5Gc(a2-6)GalNAc = target: Neu5Gc(a2-6)GalNAc
# Method in brief: as §1
binder,measurement,setting,value
B1,glycan array binding signal (z-score),[1],4.37
same,glycan array binding signal (z-score),[2],5.52
same,glycan array binding signal (z-score),[3],5.72
same,glycan array binding signal (z-score),[4],-0.192
same,glycan array binding signal (z-score),GalNAc6S(b1-4)GlcNAc,-0.282
same,glycan array binding signal (z-score),[5],-0.256
same,glycan array binding signal (z-score),[6],-0.297
same,glycan array binding signal (z-score),[7],-0.243
same,glycan array binding signal (z-score),GlcNAc(b1-3)Gal(b1-4)Glc,-0.284
same,glycan array binding signal (z-score),[8],6.12
same,glycan array binding signal (z-score),[9],5.4
same,glycan array binding signal (z-score),[10],5.55
same,glycan array binding signal (z-score),[11],3.29
same,glycan array binding signal (z-score),[12],-0.249
same,glycan array binding signal (z-score),[13],-0.189
same,glycan array binding signal (z-score),[14],-0.275
same,glycan array binding signal (z-score),[15],-0.257
same,glycan array binding signal (z-score),[16],-0.234
same,glycan array binding signal (z-score),[17],-0.25
same,glycan array binding signal (z-score),[18],0.971
same,glycan array binding signal (z-score),[19],-0.107
same,glycan array binding signal (z-score),[20],-0.271
same,glycan array binding signal (z-score),[21],-0.195
same,glycan array binding signal (z-score),[22],-0.086
same,glycan array binding signal (z-score),Neu5Gc(a2-6)GalNAc,-0.254
